Source: PubChem BioAssay (EPA / NIEHS)
Active and inactive are the calls of the source. How the source made its calls: active means hit-call score of the fitted dose curve at least 0.9, where 1 is the maximum; inactive means score below 0.9.

What was measured:
Conditions in all cases: mRNA level, 48 h; actives raise or lower the signal
[1] = read-out: Cytochrome P450 (CYP1A1), CYP1A1 (gene 1543); test: LTEA_HepaRG_CYP1A1: Life Technologies and Expression Analysis (LTEA) Assay for Cytochrome P450 (CYP1A1) using HepaRG (AID 2283454)
How it was run: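 Induction of CYP1A1 mRNA in a human hepatic cell line was measured 48 h after dosing, with 1 mM phenobarbital as induction positive control and 0.5% DMSO vehicle as baseline for bidirectional curve fitting.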

[2] = read-out: CFLAR gene, CFLAR (gene 8837); test: LTEA_HepaRG_CFLAR: Life Technologies and Expression Analysis (LTEA) Assay for CFLAR gene using HepaRG (AID 2283455)
How it was run: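 HepaRG cells were plated for 48 h, switched to serum-free induction medium, then exposed in duplicate for 48 h to 8 concentrations (top 100 uM, half-log steps, 0.5% DMSO). CFLAR mRNA was measured by qRT-PCR, normalized to ACTB, GAPDH and POLR2A.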

[3] = read-out: Forkhead box O1 (FOXO1), FOXO1 (gene 2308); test: LTEA_HepaRG_FOXO1: Life Technologies and Expression Analysis (LTEA) Assay for Forkhead box O1 (FOXO1) using HepaRG (AID 2283456)
How it was run: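 Differentiated human HepaRG cells in serum-free induction medium were exposed in duplicate for 48 h to eight half-log concentrations (top 100 uM, 0.5% DMSO). FOXO1 mRNA was measured by TaqMan qRT-PCR, normalised to ACTB, GAPDH and POLR2A, and fitted bidirectionally against DMSO.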

[4] = read-out: growth arrest and DNA damage 45 (GADD45A), GADD45A (gene 1647); test: LTEA_HepaRG_GADD45A: Life Technologies and Expression Analysis (LTEA) Assay for growth arrest and DNA damage 45 (GADD45A) using HepaRG (AID 2283458)
How it was run: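 Human HepaRG liver cells are treated in duplicate for 48 h with chemicals in 0.5% DMSO, highest concentration 100 uM. Expression is read by qRT-PCR and analyzed in both directions against vehicle.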

[5] = read-out: Forkhead box O3 (FOXO3), FOXO3 (gene 2309); test: LTEA_HepaRG_FOXO3: Life Technologies and Expression Analysis (LTEA) Assay for Forkhead box O3 (FOXO3) using HepaRG (AID 2283459)
How it was run: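 Differentiated human HepaRG cells in serum-free induction medium were exposed in duplicate for 48 h to eight half-log concentrations up to 100 uM in 0.5% DMSO. FOXO3 mRNA was quantified by qRT-PCR, normalized to ACTB, GAPDH and POLR2A, with bidirectional fitting versus DMSO.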

[6] = read-out: ABC Transporter (ABCB1), ABCB1 (gene 5243); test: LTEA_HepaRG_ABCB1: Life Technologies and Expression Analysis (LTEA) Assay for ABC Transporter (ABCB1) using HepaRG (AID 2283460)
How it was run: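 Differentiated human HepaRG cells, plated 48 h then switched to serum-free induction medium, were exposed in duplicate to eight half-log concentrations up to 100 uM in 0.5% DMSO for 48 h. ABCB1 mRNA was measured by TaqMan qRT-PCR, normalized to ACTB/GAPDH/POLR2A.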

[7] = read-out: growth arrest and DNA damage 45 (GADD45B), GADD45B (gene 4616); test: LTEA_HepaRG_GADD45B: Life Technologies and Expression Analysis (LTEA) Assay for growth arrest and DNA damage 45 (GADD45B) using HepaRG (AID 2283461)
How it was run: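 Values are bidirectional concentration-response fits against 0.5% DMSO controls. Underlying data: qRT-PCR mRNA levels in human HepaRG liver cells treated 48 h in serum-free induction medium, eight concentrations topping at 100 uM.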

[8] = read-out: ABC Transporter (ABCC3), ABCC3 (gene 8714); test: LTEA_HepaRG_ABCC3: Life Technologies and Expression Analysis (LTEA) Assay for ABC Transporter (ABCC3) using HepaRG (AID 2283462)
How it was run: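 Differentiated HepaRG liver cells receive test chemicals at eight concentrations (max 100 uM) for 48 h. Expression of ABCC3 is quantified by qRT-PCR against ACTB, GAPDH and POLR2A, and activity is fitted in both directions against the DMSO control.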

[9] = read-out: ABC Transporter (ABCB11), ABCB11 (gene 8647); test: LTEA_HepaRG_ABCB11: Life Technologies and Expression Analysis (LTEA) Assay for ABC Transporter (ABCB11) using HepaRG (AID 2283463)
How it was run: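 Differentiated human HepaRG cells were exposed for 48 h in serum-free induction medium to eight half-log concentrations up to 100 uM in 0.5% DMSO. ABCB11 mRNA was quantified by qRT-PCR, normalized to ACTB, GAPDH and POLR2A, and fitted bidirectionally versus DMSO.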

[10] = read-out: ABC Transporter (ABCC2), ABCC2 (gene 1244); test: LTEA_HepaRG_ABCC2: Life Technologies and Expression Analysis (LTEA) Assay for ABC Transporter (ABCC2) using HepaRG (AID 2283464)
How it was run: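 Gene expression of ABCC2 was determined by qRT-PCR in HepaRG cells exposed 48 h to chemicals (highest 100 uM, half-log dilutions). Activity was fitted in both directions relative to 0.5% DMSO vehicle.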

[11] = read-out: Broad substrate specificity ATP-binding cassette transporter ABCG2 (Homo sapiens) (UniProt Q9UNQ0); test: LTEA_HepaRG_ABCG2: Life Technologies and Expression Analysis (LTEA) Assay for ABC Transporter (ABCG2) using HepaRG (AID 2283465)
How it was run: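 Differentiated HepaRG cells in serum-free induction medium were exposed for 48 h, in duplicate, to eight half-log concentrations up to 100 uM in 0.5% DMSO. ABCG2 mRNA was measured by TaqMan qRT-PCR, normalized to ACTB, GAPDH and POLR2A, and fitted bidirectionally versus DMSO.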

[12] = read-out: ATP-citrate lyase (ACLY), ACLY (gene 47); test: LTEA_HepaRG_ACLY: Life Technologies and Expression Analysis (LTEA) Assay for ATP-citrate lyase (ACLY) using HepaRG (AID 2283466)
How it was run: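 Differentiated human HepaRG cells in serum-free induction medium exposed 48 h, in duplicate, to eight half-log concentrations from 100 uM top in 0.5% DMSO; ACLY mRNA measured by qRT-PCR, normalized to ACTB, GAPDH, POLR2A, fitted bidirectionally versus DMSO.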

[13] = read-out: Peroxisomal acyl-coenzyme A oxidase 1 (ACOX1) gene, ACOX1 (gene 51); test: LTEA_HepaRG_ACOX1: Life Technologies and Expression Analysis (LTEA) Assay for Peroxisomal acyl-coenzyme A oxidase 1 (ACOX1) gene using HepaRG (AID 2283467)
How it was run: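 Differentiated human HepaRG cells were exposed in duplicate for 48 h in serum-free induction medium to eight half-log concentrations up to 100 uM in 0.5% DMSO. ACOX1 mRNA was then quantified by TaqMan qRT-PCR, normalized to ACTB, GAPDH and POLR2A.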

[14] = read-out: Alkaline Phosphatase, Placental (ALPP) gene, ALPP (gene 250); test: LTEA_HepaRG_ALPP: Life Technologies and Expression Analysis (LTEA) Assay for Alkaline Phosphatase, Placental (ALPP) gene using HepaRG (AID 2283468)
How it was run: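 Expression of ALPP was quantified by qRT-PCR against three housekeeping genes in human HepaRG cultures treated for 48 h with an eight-point concentration series up to 100 uM. Activity in either direction was fitted relative to 0.5% DMSO.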

[15] = read-out: Bcl-2 (BAD) gene, BAD (gene 572); test: LTEA_HepaRG_BAD: Life Technologies and Expression Analysis (LTEA) Assay for Bcl-2 (BAD) gene using HepaRG (AID 2283469)
How it was run: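 Differentiated human HepaRG cells in serum-free induction medium were exposed in duplicate for 48 h to eight concentrations (top 100 uM, half-log steps, 0.5% DMSO). BAD mRNA was quantified by qRT-PCR normalised to ACTB, GAPDH and POLR2A, with bidirectional fitting versus DMSO.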

[16] = read-out: Bcl-2 (BAX) gene, BAX (gene 581); test: LTEA_HepaRG_BAX: Life Technologies and Expression Analysis (LTEA) Assay for Bcl-2 (BAX) gene using HepaRG (AID 2283470)
How it was run: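 Concentration-response endpoint fitted in both directions relative to 0.5% DMSO vehicle. Human HepaRG cultures receive test chemicals for 48 h at up to 100 uM; BAX mRNA is quantified by qRT-PCR against housekeeping genes.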

[17] = read-out: adenosine kinase (ADK) gene, ADK (gene 132); test: LTEA_HepaRG_ADK: Life Technologies and Expression Analysis (LTEA) Assay for adenosine kinase (ADK) gene using HepaRG (AID 2283471)
How it was run: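 Differentiated HepaRG cells dosed 48 h in serum-free induction medium, 0.5% DMSO vehicle, eight half-log concentrations from 100 uM, in duplicate. ADK mRNA by TaqMan qRT-PCR normalised to ACTB, GAPDH, POLR2A; bidirectional fit versus DMSO.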

[18] = read-out: Alpha-fetoprotein (AFP) gene, AFP (gene 174); test: LTEA_HepaRG_AFP: Life Technologies and Expression Analysis (LTEA) Assay for Alpha-fetoprotein (AFP) gene using HepaRG (AID 2283472)
How it was run: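 After a 48 h plating period, cells are moved to serum-free induction medium and dosed in duplicate (100 uM maximum, half-log dilutions, 0.5% DMSO) for another 48 h. Total RNA goes to TaqMan qRT-PCR; AFP signal is housekeeping-normalized.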

BCL2L11 (gene 10018) = test: LTEA_HepaRG_BCL2L11: Life Technologies and Expression Analysis (LTEA) Assay for Bcl-2 (BCL2L11) gene using HepaRG (AID 2283473)
How it was run: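 Cells were plated, cultured 48 h, switched to serum-free induction medium, then dosed in duplicate for 48 h at eight half-log concentrations up to 100 uM. Lysates underwent RNA isolation and TaqMan qRT-PCR; gain or loss versus DMSO was fitted.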

[19] = read-out: Apolipoprotein A-V (APOA5) gene, APOA5 (gene 116519); test: LTEA_HepaRG_APOA5: Life Technologies and Expression Analysis (LTEA) Assay for Apolipoprotein A-V (APOA5) gene using HepaRG (AID 2283474)
How it was run: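 Human liver HepaRG cells are treated 48 h with test chemicals (100 uM top, half-log dilutions, 0.5% DMSO). APOA5 mRNA induction or loss is measured by qRT-PCR relative to vehicle.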

Measured: AC50

Broad substrate specificity ATP-binding cassette transporter ABCG2 (Homo sapiens), sequence (Q9UNQ0 whole entry, looked up): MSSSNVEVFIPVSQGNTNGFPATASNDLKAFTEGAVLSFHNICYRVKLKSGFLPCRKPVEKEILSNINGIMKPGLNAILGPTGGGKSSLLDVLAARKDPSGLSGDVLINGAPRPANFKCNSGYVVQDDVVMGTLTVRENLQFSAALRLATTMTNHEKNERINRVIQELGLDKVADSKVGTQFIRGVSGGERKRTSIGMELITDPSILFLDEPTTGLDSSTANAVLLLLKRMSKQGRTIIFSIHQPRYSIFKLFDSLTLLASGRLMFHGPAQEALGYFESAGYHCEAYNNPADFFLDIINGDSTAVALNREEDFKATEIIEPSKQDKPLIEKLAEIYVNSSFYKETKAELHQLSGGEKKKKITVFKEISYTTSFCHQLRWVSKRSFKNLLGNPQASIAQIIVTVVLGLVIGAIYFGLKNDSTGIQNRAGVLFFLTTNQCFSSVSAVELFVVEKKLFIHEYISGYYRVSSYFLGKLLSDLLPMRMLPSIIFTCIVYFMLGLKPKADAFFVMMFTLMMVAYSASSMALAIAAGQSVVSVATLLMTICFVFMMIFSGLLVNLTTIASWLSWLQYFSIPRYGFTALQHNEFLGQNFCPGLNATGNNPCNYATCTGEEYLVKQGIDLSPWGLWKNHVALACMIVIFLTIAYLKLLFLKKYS

O=[N+]([O-])c1ccc(Cl)cc1
active: [1] 37.8 µM
inactive: all other assays above
